The whole screen tested about 370,000 compounds, of which about 3,100 (0.84%) were called active. Cut-off read from the data, not from the text of the source: active = inhibition above about 9.5%; inactive = the rest. Many of the other results were omitted from the sample, so actives are more common in it than they were.
target: 1-phosphatidylinositol 4,5-bisphosphate phosphodiesterase gamma-1 (Homo sapiens) (UniProt P19174); experiment: PLC-gamma1 enzyme inhibitors, primary screen, biochemical, fluorescence, purified enzyme (AID 720700); details: purified PLC-gamma1, fluorogenic substrate, at 12.2 µM, active compounds read high
Sequence (P19174 whole entry, looked up): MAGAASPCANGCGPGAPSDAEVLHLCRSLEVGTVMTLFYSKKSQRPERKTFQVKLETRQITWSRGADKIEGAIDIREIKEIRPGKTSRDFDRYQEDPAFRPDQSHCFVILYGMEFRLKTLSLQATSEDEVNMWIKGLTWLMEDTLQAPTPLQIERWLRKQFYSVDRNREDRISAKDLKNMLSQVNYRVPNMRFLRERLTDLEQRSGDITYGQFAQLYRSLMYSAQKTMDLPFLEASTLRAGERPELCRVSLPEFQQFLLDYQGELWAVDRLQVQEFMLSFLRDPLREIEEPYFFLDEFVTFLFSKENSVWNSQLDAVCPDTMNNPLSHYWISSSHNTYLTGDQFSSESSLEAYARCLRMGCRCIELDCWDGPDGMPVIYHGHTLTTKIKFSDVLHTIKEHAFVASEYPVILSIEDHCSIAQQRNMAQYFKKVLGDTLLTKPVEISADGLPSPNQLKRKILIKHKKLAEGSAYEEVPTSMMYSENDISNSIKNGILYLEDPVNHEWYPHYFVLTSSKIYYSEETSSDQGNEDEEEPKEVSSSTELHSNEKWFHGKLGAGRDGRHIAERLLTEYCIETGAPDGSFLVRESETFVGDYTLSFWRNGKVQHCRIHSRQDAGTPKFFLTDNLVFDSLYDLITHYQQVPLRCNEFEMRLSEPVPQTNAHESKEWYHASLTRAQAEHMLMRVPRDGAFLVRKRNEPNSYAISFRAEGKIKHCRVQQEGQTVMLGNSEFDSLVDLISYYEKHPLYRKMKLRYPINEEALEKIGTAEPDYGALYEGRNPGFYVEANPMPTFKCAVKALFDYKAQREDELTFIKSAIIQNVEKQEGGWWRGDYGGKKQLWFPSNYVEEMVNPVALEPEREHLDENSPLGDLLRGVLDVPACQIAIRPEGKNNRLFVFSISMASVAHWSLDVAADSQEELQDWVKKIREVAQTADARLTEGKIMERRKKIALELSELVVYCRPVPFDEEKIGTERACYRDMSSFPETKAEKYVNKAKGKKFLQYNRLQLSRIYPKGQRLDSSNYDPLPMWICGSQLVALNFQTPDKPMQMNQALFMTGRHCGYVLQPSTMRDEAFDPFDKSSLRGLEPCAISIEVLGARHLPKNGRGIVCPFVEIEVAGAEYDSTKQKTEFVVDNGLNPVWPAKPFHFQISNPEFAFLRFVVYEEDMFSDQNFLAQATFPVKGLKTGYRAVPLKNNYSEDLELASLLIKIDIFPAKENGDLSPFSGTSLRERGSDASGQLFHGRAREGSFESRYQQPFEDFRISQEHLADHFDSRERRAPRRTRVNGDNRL

Structure (SMILES) | inhibition
CCN1CCN(C(=O)c2ccccc2N(C)S(=O)(=O)c2ccc(C)cc2)CC1 | 2.78% (inactive)
COc1ccc(C#CCNCc2ccc(OC)cc2OC)cc1 | 2.01% (inactive)
C=CCN1C(=O)[C@@H](CC(=O)N2CCN(C(=O)c3ccco3)CC2)[C@]2(C(=O)OC)CCCCC=C12 | -0.31% (inactive)
COc1ccccc1C(=O)N1C(CC(=O)Nc2ccccc2C)C(=O)NC2CCCCC21 (stereo not given) | 9.7% (active)
COC(=O)C1CN(CCc2ccccc2)CCS(=O)(=O)N1Cc1cccc(Cl)c1 (stereo not given) | 0.86% (inactive)
COc1ccc(NC(=O)c2ccccc2CC[N+](=O)[O-])cc1 | 0.81% (inactive)
C=CCN1C(=O)[C@@H](CC(=O)NCCCOCCCC)[C@]2(C(=O)OCC)CCCCC/C=C/12 | -1.4% (inactive)
Cc1ccc(C(=O)Nc2ccc(C)c(S(=O)(=O)N(C)C)c2)s1 | 12.1% (active)
CCOC(=O)N1CCN(C(=O)C[C@@H]2C(=O)N(CCc3ccc(Cl)cc3)C3=CCCC[C@]32C(=O)OCC)CC1 | 2.91% (inactive)
O=C(NC1CCCC1)C1CSCCS(=O)(=O)N1Cc1ccccc1 (stereo not given) | -0.17% (inactive)
CCOC(=O)[C@]12CCCCC/C=C\1N(Cc1ccc(OC)cc1)C(=O)[C@H]2CC(=O)N1CCOCC1 | -0.42% (inactive)
N[C@@H](Cc1ccccc1)C(=O)N1CCC[C@@H]1C(=O)N1CCC2CCN(S(=O)(=O)c3ccccc3)CC21 (stereo not given in full) | 1.45% (inactive)
COc1ccc(-c2cc(-c3nnc(SCC(=O)Nc4cccc5ccccc45)n3N)[nH]n2)cc1 | -0.07% (inactive)
CCCCCCCCNS(=O)(=O)/C=C/c1cc(C)ccc1CNC(=O)OC(C)(C)C | -1.88% (inactive)
CC(C)(C)OC(=O)NCCc1ccccc1/C=C/S(=O)(=O)NCc1ccc(F)cc1 | -0.15% (inactive)
CCOC(=O)[C@]12CCCCC/C=C\1N(Cc1ccc(OC)cc1)C(=O)[C@H]2CC(=O)NCCCN1CCCC1=O | 1.96% (inactive)
C/C(CC(C)C)=N\Oc1nc(C)cc(C)n1 | 9.91% (active)
CC1(C)CC(=O)C=C(NCCN2CCNCC2)C1 | 10.7% (active)
Cc1ccc(C(=O)C(=S)N2CCOCC2)cc1 | 0.9% (inactive)
COc1ccc(C(C)=O)cc1COC(=O)Cn1cnc2ccccc2c1=O | 5.51% (inactive)
CC(=O)O[C@@]1(C(C)=O)CCC2[C@H]3C=C(C)C4=CC(=O)CC[C@@]4(C)C3CC[C@]21C (stereo not given in full) | -2.78% (inactive)
COC(=O)[C@H](C(C)C)N(CCCc1cn(Cc2ccccc2)nn1)S(=O)(=O)c1ccc(F)cc1Br | 0.35% (inactive)
Cc1nc(-c2ccc(F)cc2)c(CC(=O)Nc2cc(S(=O)(=O)N3CCCCC3)ccc2C)s1 | 0.89% (inactive)
COc1ccc([C@H]2OC(=O)C[C@H]2C(=O)N2CCN(c3ccccc3F)CC2)cc1OC | 0.67% (inactive)
COc1ccc(/C=C2\CC3(OC(C)=O)CCCN2C3)cc1 (stereo not given) | 0.44% (inactive)
COc1cc(NC(=O)C2CCCN(S(=O)(=O)c3ccc(C(C)(C)C)cc3)C2)cc(OC)c1 (stereo not given) | 0.39% (inactive)
Cc1cc(O)c(NC(=O)c2ccc(C)c([N+](=O)[O-])c2)cc1C | 4.76% (inactive)

Structure (SMILES) | inhibition
S=c1[nH]nc(-c2cccnc2)n1/N=C/C(Cl)=C\c1ccccc1 | 12.7% (active)
COc1ccc(CN2C/C(=C/c3ccccc3)N3C(=O)C[C@@H](c4ccccc4)N=C23)c(OC)c1 | -7.12% (inactive)
NC1=CC(=O)C(=O)c2cccnc21 | 11.2% (active)
O=C(NC12CC3CC(CC(C3)C1)C2)N1CCCC(CO)C1 (stereo not given) | 11.5% (active)
CCCC[C@H](C(=O)N(CC)c1ccccc1)[C@@H](O)c1ccc2ccccc2c1 | 2.96% (inactive)
CCCCCN1CCCCC(NC(=O)C(C)CCC)C1=O (stereo not given) | 0.76% (inactive)
CCCc1nc2oc3c(OCC)ncnc3c2c2c1COC(C)(C)C2 | 2.49% (inactive)
CCCOc1ccc(Oc2c(Cl)cnn(Cc3cccc4ccccc34)c2=O)cc1 | -1.93% (inactive)
CSc1ccc(C#N)cc1NC(=O)c1ccc(Cl)cc1 | -1.63% (inactive)
O=C(OC12CCCN(C1)/C(=C/c1cccnc1)C2)C1CCCC1 (stereo not given) | 2.54% (inactive)
Cc1ccc(NC(=S)NNC(=O)CSc2nnc(SCc3ccccc3Cl)s2)cc1 | -4.17% (inactive)
Cc1ccc(C(c2nnnn2CS(=O)(=O)c2ccc(C)cc2)N2CCC(C)CC2)cc1 (stereo not given) | 0.22% (inactive)
COCc1cc(C(C)=O)ccc1OC | 12.2% (active)
C#CCN([C@H](C(=O)OC)C(C)CC)S(=O)(=O)c1ccccc1Br (stereo not given in full) | -0.23% (inactive)
Cc1c[nH]c2cccc(-c3ccc(Cl)cc3)c12 | -12% (inactive)
Cc1ccc(C2=CCN(C)C(=O)N2c2ccc(Cl)cc2)cc1 | -0.42% (inactive)
COc1ccc(-c2ccc(CN3C(CC(C)C)C(=O)N(Cc4cn(CC5CCCCC5)nn4)CCS3(=O)=O)cc2)cc1 (stereo not given) | 13.6% (active)
NC(=O)C1CCN(C(=O)c2ccc3c(=O)n(Cc4cccc(Br)c4)c(=S)[nH]c3c2)CC1 | 4.14% (inactive)
Nc1nnc(SCC(=O)OCc2ccc(Cl)c(Cl)c2)s1 | 10.9% (active)
COCCNC(=O)C(c1ccc(O)cc1)N(C(=O)CCC(=O)Nc1nccs1)c1ccc(C)cc1 (stereo not given) | 15.2% (active)
C[C@H](C(=O)N(C)c1ccccc1)[C@@H](O)c1ccc(Cl)cc1 | 0.47% (inactive)
COc1cccc(CCNC(=O)COc2cccc3c2OC(C)(C)C3)c1 | 3.51% (inactive)
CN(C)S(=O)(=O)c1cccc(C(=O)OCC(=O)N2CCCC2=O)c1 | 1.6% (inactive)
O=C(Nc1ccc(Br)cc1)OCCN1C(=O)CCC12CCC(c1ccccc1)CC2 (stereo not given) | 4.23% (inactive)
COC(=O)[C@]12C[C@H](CC(=O)NCc3cccs3)C(=O)N(CCc3ccc(OC)c(OC)c3)C1=C[C@H](C(C)C)O[C@@H]2C1CC1 | 0.22% (inactive)
CCc1ccc(-c2nc(SCC(=O)NC3CCCC3)n[nH]2)cc1 | 9.58% (active)
COc1ccccc1C(=O)NC1CCCCN(C(C)C)C1=O (stereo not given) | 2.47% (inactive)

Structure (SMILES) | inhibition
CC(=O)Nc1ccc(OC[C@@H](O)CN2CCC(C(O)(c3ccccc3)c3ccccc3)CC2)cc1 | -0.12% (inactive)
CN(C)/C=C(/C(=O)c1ccc(F)cc1)S(=O)(=O)c1ccc(F)cc1 | -0.23% (inactive)
Cc1ccc(NS(=O)(=O)c2ccc3c(c2)n(C)c(=O)c(=O)n3C)c(C)c1 | -0.33% (inactive)
N#Cc1ccccc1OC[C@@H](O)CN1CCC(C(O)(c2ccccc2)c2ccccc2)CC1 | 2.31% (inactive)
CCCCNC(=O)C[C@H]1C[C@@]2(C(=O)OC)C(=C[C@H](COCc3ccccc3)O[C@@H]2C)N(Cc2ccc(Cl)cc2Cl)C1=O | 2.69% (inactive)
Cc1sc2nc(SCC(=O)c3ccc(O)c(O)c3)n(Cc3ccco3)c(=O)c2c1C | 4.7% (inactive)
CCOc1ccccc1NC(=O)COc1ccc(S(=O)(=O)N2CCCC2)cc1 | -0.48% (inactive)
CC(C)CC1C(=O)N(Cc2cn(CC3CCCCC3)nn2)CCS(=O)(=O)N1Cc1ccc(-c2ccc(Cl)cc2)cc1 (stereo not given) | 1.82% (inactive)
CC1(C)Cc2nc3sc4c(SCC(=O)NC(c5ccccc5)c5ccccc5)ncnc4c3cc2CO1 | -1.56% (inactive)
O=C(C1CCCN1S(=O)(=O)c1ccccc1)N1CCc2ccccc2C1 (stereo not given) | -1.86% (inactive)
COC(=O)[C@]12C[C@H](CC(=O)NCCCN3CCCC3=O)C(=O)N(CCc3ccc(OC)c(OC)c3)C1=C[C@H](COCc1ccccc1)O[C@@H]2C | 4.14% (inactive)
CCOC(=O)Nc1ccc(S(=O)(=O)N(C)C(C)C)cc1 | 0.75% (inactive)
Cc1ccc(-n2c(SCC(=O)Nc3ccc(S(=O)(=O)Nc4nccs4)cc3)nnc2-c2ccncc2)cc1 | -4.02% (inactive)
Cc1cccc(NC(=S)N(CCN(C)C)C(C)c2ccco2)c1 (stereo not given) | -0.2% (inactive)
Cc1cccc(N2C(=O)N3[C@H](c4ccc(F)cc4)[C@@H]4C(=O)N(C5CCCCC5)C(=O)[C@@H]4[C@]3(Cc3ccccc3)C2=O)c1 | 2.62% (inactive)
CCOC(=O)[C@@]12CN(C(=O)OC(C)(C)C)CC=C1N(Cc1ccc(OC)cc1)C(=O)[C@H]2CC(=O)NCc1ccc(OC)c(OC)c1 | 2.04% (inactive)
CN(C)/C=C(/C(=O)c1ccc(Cl)cc1)S(=O)(=O)c1ccccc1 | 11.6% (active)
O=C1N[C@H](Cc2c[nH]c3ccccc23)COC(=O)[C@H](Cc2ccc(F)cc2)C/C=C\C[C@H]1CC(=O)N(CCO)Cc1ccccc1 | 1.6% (inactive)
Cc1ccc(C)c(-n2c(SCC(=O)O)nc3sc4c(c3c2=O)CCCC4)c1 | 1.35% (inactive)
O=C(CSc1nc2ccccc2s1)N=Nc1c(O)[nH]c2ccccc12 | -0.8% (inactive)
CN1[C@H](Cc2ccccc2)COc2cccc(N3CCSCC3)c2S1(=O)=O | -5.49% (inactive)
CCOC(=O)N1CCC(C(N)=O)CC1 | -1.53% (inactive)
CCC1S/C(=N/N=C/c2ccco2)NC1=O (stereo not given) | 10.6% (active)
O=S(=O)(Nc1ccc(Oc2ncccn2)c(Cl)c1)c1ccc(F)cc1 | 9.74% (active)
C=CCOC/C=C/C#CCN(CC=C)Cc1ccc(OC)cc1OC | 2.05% (inactive)
Cc1cc(C)cc(NC(=O)N2CCC(N(C)CCC(C)C)CC2)c1 | 3.12% (inactive)
